Values joined by “and” are separate entries in the source; they are usually repeats but may differ in a detail not shown here. Equal values may be shown once. The full ranking holds about 5,400 compounds; the median of “IFI” is about 2, and the highest 2% start at about 22. This is one part of a sample in which the highest values are shown more often than they occur.
Experiment: NOVARTIS: Inhibition Frequency Index (IFI) - the number of HTS assays where a compound showed > 50% inhibition/induction, expressed as a percentage of the number of assays in which the compound was tested.
Format: functional

| Molecule | IFI |
| --- | --- |
| Cc1oc2c(c1C(=O)N1CCC(C)CC1)C(=O)c1ccccc1C2=O | 15.4% |
| CN(C)c1ccc(/C=C/c2cccc[n+]2C)cc1 | 6.3% |
| Cc1ccccc1C[n+]1cc(-c2ccc(Cl)cc2)n2c1CCC2 | 7.14% |
| CC[n+]1c(/C=C2\Sc3oc4ccccc4c3N2C)ccc2cc(C)ccc21 | 26.1% |
| CCN1/C(=C/c2ccc3ccccc3[n+]2CC)Sc2cc(NC(C)=O)ccc21 | 8.33% |
| CCN1/C(=C/c2[se]c3ccccc3[n+]2CC)C=Cc2cc(OC)ccc21 | 19.6% |
| CCCCNC1=CC(=O)C(=O)c2ccccc21 | 15.4% |
| Cc1ccc(C=Cc2ccc(N(C)C)cc2)[n+](C)c1 | 15.4% |
| COc1ccc2c(c1)c(C)cc[n+]2Cc1ccccc1 | 6.3% |
| CC1C/C(=C/c2ccncc2)C(=O)/C(=C/c2ccncc2)C1 (stereo unspecified) | 33.3% |
| CCN1CCN(c2cc(C)c3cc(NC(=O)c4ccc(F)c([N+](=O)[O-])c4)ccc3n2)CC1 | 6.67% |
| CCSC1=CC(=O)c2ccccc2C1=O | 24.3% |
| COc1cc2nc(N3CCN(c4nc(N)c5cc(OC)c(OC)cc5n4)CC3)nc(N)c2cc1OC | 23.1% |
| COc1ccc(C2(CNCC(O)c3cccc([N+](=O)[O-])c3)CCCC2)cc1OC (stereo unspecified) | 0% |
| COc1cc(/C=C2\CC/C(=C\c3cc(OC)c(OC)c(OC)c3)C2=O)cc(OC)c1OC | 2.7% |
| CC(C)CNCc1cc(-c2ccc(F)cc2)ccc1O | 0.98% |
| CCOC(=O)c1c(C)n(-c2ccccc2)c2ccc(O)cc12 | 2.54% |
| CCc1c2ccc(C)n2cc[n+]1CC | 6.02% |
| CCN1C(=Cc2sc3ccccc3[n+]2C)C=Cc2ccc(C)cc21 | 23.8% |
| COc1cc(C(=O)NC2CC3CCC(C2)N3C2CC2)cc(OC)c1OC (stereo unspecified) | 0% |
| CC(=O)Nc1cc(C(=O)Nc2ccc(C3=NCCN3)cc2)ccc1C(=O)Nc1ccc(C2=NCCN2)cc1 | 0% |

| Molecule | IFI |
| --- | --- |
| O=c1cc(NC2CCN(CCCc3ccccc3)CC2)c2cc(Cl)ccc2o1 | 0% |
| C[n+]1c2ccccc2nc2ccc(NC3CCCCC3N)cc21 (stereo unspecified) | 23.1% |
| Cc1ccn(CC(=O)N2CCOc3c(cc(-c4csc5ccccc45)cc3OCCc3ccccn3)C2)n1 | 4% |
| Cc1ccccc1C=NNc1nc2ccccc2[nH]1 | 0% |
| GNF-Pf-2945, CHEMBL581676 | 1.82% |
| Cc1cc(Nc2cccc3ccccc23)nc(Nc2cccc3ccccc23)n1 | 0% |
| N#C/C(=C\c1ccc(Sc2ccccc2)o1)c1nc2ccccc2[nH]1 | 6.74% |
| CCOC(=O)c1c(C)oc2c1C(=O)c1ccccc1C2=O | 3.17% |
| Cc1ccn2c(NC(C)(C)CC(C)(C)C)c(-c3ccccc3OC(=O)CCc3ccccc3)nc2c1 | 3.74% |
| O=C(CCl)Nc1ccc(OC(F)F)cc1 | 0% |
| CC[n+]1c(/C=C/N(C)c2ccccc2)sc(-c2ccccc2)c1-c1ccccc1 | 14.3% |
| Clc1ccc(-c2c[n+](-c3ccccc3)c3n2CCS3)cc1 | 0.725% |
| CCCCCCC1CCC(O)(C(C)(O)C(=O)NC2C(=O)N3NCCCC3C(=O)N(O)C(COC)C(=O)NCC(=O)N3NCCCC3C(=O)N(O)C(C)C(=O)OC2C)OC1C (stereo unspecified) | 39.3% |
| CCc1ccc(C=NNC(=O)COc2ccc3c(c2)OCO3)cc1 | 0% |
| Cc1oc2c(c1C(=O)NCCCn1ccnc1)C(=O)c1ccccc1C2=O | 24.3% |
| CC[n+]1c(/C=C2\Sc3ccc(OC)cc3N2C)ccc2cc(C)ccc21 | 14.3% |
| Cc1oc2c(c1C(=O)NC1CCS(=O)(=O)C1)C(=O)c1ccccc1C2=O (stereo unspecified) | 29.7% |
| CC[n+]1c(C=CN(C)c2ccccc2)sc2ccc(Cl)cc21 | 9.09% |
| CC(C)CC[n+]1ccccc1C=Cc1ccc(N(C)C)cc1 | 15.4% |
| GNF-Pf-1437, CHEMBL576411 | 14.3% |
| CCN1CCN(c2c(C(=O)c3ccccc3)cnc3cc(OC)c(OC)cc23)CC1 | 2.22% |

| Molecule | IFI |
| --- | --- |
| CN(/C=C/C1=[N+](C)c2ccc(Cl)cc2C1(C)C)c1ccccc1 | 0% |
| COCCN1C(=O)c2[nH]nc(-c3ccccc3O)c2C1c1ccc(SC)cc1 (stereo unspecified) | 0% |
| Clc1ccc(Nc2nc3nonc3nc2Nc2ccc(Cl)c(Cl)c2)cc1Cl | 7.14% |
| CC[n+]1ccccc1C=Cc1ccc(N(C)C)cc1 | 6.57% and 5.88% |
| CC[n+]1c(/C=C(C)/C=C2\Sc3ccccc3N2CCO)sc2ccccc21 | 7.69% |
| O=C(Nc1cccc(Oc2ccccc2)c1)NC(CN1CCCC1)c1ccccc1 (stereo unspecified) | 7.04% |
| COc1cc(NC(C)CCCN(Cc2ccc(OC)c(OC)c2)C(=O)CC(C)CC(C)(C)C)c2ncccc2c1 (stereo unspecified) | 3.64% |
| COc1cccc2c1C(=O)c1c(O)c3c(c(O)c1C2=O)C[C@@](O)(C(=O)CO)C[C@@H]3O[C@@H]1C[C@H](N)[C@H](O)[C@H](C)O1 | 25.6% |
| Cc1c(C(=O)NCCN2CCCC2)cnn1-c1ncc2c(n1)-c1ccccc1SC2 | 2.59% |
| CN(C)c1ccc(C(=Cc2cc(-c3ccccc3)cc(-c3ccccc3)[o+]2)c2ccc(N(C)C)cc2)cc1 | 12.7% |
| CC[n+]1c(C=CN(C)c2ccccc2)oc(-c2ccccc2)c1-c1ccccc1 | 22.7% |
| CCN(CC)c1ccc(/C=C(/C#N)c2nc3ccccc3[nH]2)o1 | 7.69% |
| GNF-Pf-448, CHEMBL580641 | 30% |
| CN(C)c1ccc(-c2nc(-c3ccc(-c4[nH]c(-c5ccc(N(C)C)cc5)nc4-c4ccccc4)cc3)c(-c3ccccc3)[nH]2)cc1 | 12.5% |
| Cc1ccc(S(=O)(=O)c2c(COC(=O)c3cccc(C)c3)c(-c3ccccc3)nn2C)cc1 | 3.9% |
| COc1ccc2nc(-c3ccccc3)cc(NCCN(C)C)c2c1 | 3.51% |
| CCN1C(=Cc2sc3ccccc3[n+]2C)C=Cc2cccc(C)c21 | 23.1% |
| CC[C@H](C)C[C@H]1CC[C@](O)([C@](C)(O)C(=O)N[C@@H]2C(=O)N3NCCC[C@@H]3C(=O)N(O)[C@@H](C)C(=O)NCC(=O)N3NCCC[C@H]3C(=O)N(O)[C@H](C)C(=O)O[C@H]2C(C)C)O[C@@H]1C | 34.4% |
| COc1ccc(C[C@H](N)C(=O)N[C@H]2[C@@H](O)[C@H](n3cnc4c(N(C)C)ncnc43)O[C@@H]2CO)cc1 | 30.8% |
